Out of some 52,000 compounds screened, about 4,300 (8.3%) were called active. The full list was thinned out, with actives kept by preference. Unmarked numbers belong to inactive results. Rule as the data show it: active = survival mostly below about 52% (no sharp cut-off); inactive = mostly above about 56%.

In this assay the test system is DeltatarO mutant. As to the kind of experiment: growth inhibition of S. aureus wild type versus tarO mutant, primary screen, teichoic acid synthesis inhibitors, RN4220, OD600 (AID 463173). The following applies: OD600, 18 h, active compounds read low, screened at 18.75 µg/mL (by protocol).
Turning to `O=C(Cc1ccc(Cl)cc1)Nc1ccc2oc(-c3ccccc3F)nc2c1`, the survival is 118%. Regarding `COc1ccc(NC(=O)Cn2c(=O)n(CCCC(=O)NCc3ccccc3Cl)c(=O)c3ccccc32)c(OC)c1`, the survival is 125%. Take `CCCOc1ccc(C(=O)N2CCC(c3nc4ccccc4s3)CC2)cc1`: the survival is 36% (active).

As to `COc1ccc(CNC(=O)CCc2c(C)nn(-c3ccc(N4CCCCC4)nn3)c2C)cc1`, the survival is 75%. Regarding `Cc1ccc(NC(=O)CCc2nc(-c3ccccc3F)no2)c(C)c1`, the survival is 93%. Take `O=c1oc(-c2cccc3ncccc23)nn1Cc1ccccc1F`: the survival is 102%. For the compound `CCc1ccccc1NC(=O)CSc1nnc(-c2cc(OC)c(OC)c(OC)c2)o1`, the survival is 111%. In the case of `COc1ccc(NC(=O)c2c(NCc3cccc(F)c3)sc3c2CCCC3)c(OC)c1`, the survival was 69%. As for `CCc1nnc2c(Nc3ccccc3Br)nc3ccccc3n12`, the survival is 93%.

Regarding `CCOC(=O)c1c(-c2ccc(OC)cc2)oc2ccc(OCc3ccc(Br)cc3)cc12`, the survival is 63%. Take `O=C(CCC(=O)N1Cc2ccccc2Oc2ncccc21)Nc1ccc(Cl)cc1`: the survival is 37% (active). As to `Cc1ccc(Nc2c(-c3cccs3)nc3nc(C)cc(C)n23)cc1`, the survival is 15% (active). Turning to `Cc1ccccc1-c1nc(SCC(=O)NCc2ccco2)c2c(=O)n(C)c(=O)n(C)c2n1`, the survival is 71%. As to `CC1Cc2ccccc2N1C(=O)CSc1nnc(-c2ccccc2)o1` (configuration not stated), the survival is 69%. Take `Cc1nc(-c2ccc(F)cc2)sc1CCNC(=O)c1ccccc1C(F)(F)F`: the survival was 97%. As for `Cc1[nH]c2ccccc2c1C1(O)C(=O)N(Cc2ccccc2)c2ccc(Cl)cc21` (configuration not stated), the survival is 24% (active). Turning to `Cc1ccc2c(=O)cc(C(=O)Nc3nc4ccc(Cl)cc4s3)oc2c1`, the survival is 25% (active).

For the compound `COc1ccc(C(=O)NCC(c2ccc(N(C)C)cc2)N2CCc3ccccc32)cc1` (configuration not stated), the survival was 118%. For the compound `COc1cc(OC)c(NC(=O)c2ccc3c(Cl)c4c(nc3c2)CCCC4)cc1Cl`, the survival was 85%. As for `CC(C)(C)C1CCc2c(sc(NC(=O)c3ccc(Cl)cc3)c2C(=O)NCc2ccco2)C1` (configuration not stated), the figure is 86%; as for `Cc1cc(C)c(NC(=O)CSc2nccn2Cc2ccco2)c(C)c1`, 76%; as for `Cc1ccccc1Cn1c(CN2CCC(C(=O)NCCN(C)C)CC2)cc2ccccc21`, 112%. Regarding `CCC(=O)N1CCc2cc(CNC(=O)Nc3cc(C)ccc3C)ccc21`, the survival is 84%. As to `CN(C(=O)CSc1nc(-c2ccco2)cc(C(F)(F)F)n1)c1ccccc1`, the survival is 92%. Turning to `Cc1ccc(NC(=O)C(Cc2ccccc2)n2cccc2)cc1C` (configuration not stated), the survival was 28% (active). Turning to `CCOC(=O)c1ccccc1NC(=O)Cn1c(=O)n(-c2cccc(C)c2)c(=O)c2c1c1cc(C)ccc1n2C`, the survival is 68%. Turning to `CCOc1ccc(C(=O)NCC(c2ccc3c(c2)OCO3)N2CCN(C)CC2)cc1` (configuration not stated), the survival was 78%. Turning to `Cc1ccnc(NCc2cccc3ccccc23)c1`, the survival is 93%. As for `COc1ccccc1N1CCN(C(=O)c2nn(C)c3c2CS(=O)(=O)c2ccccc2-3)CC1`, the figure is 61%; as for `O=C(Nc1ccc(Cl)cc1-c1nc2ccccc2s1)c1ccco1`, 74%. For the compound `CCOCCCNC(=O)c1c[nH]c2ccc(S(=O)(=O)Nc3cccc(Cl)c3C)cc2c1=O`, the survival was 93%. With `O=C(Nc1ccc2ncccc2c1)c1ccccc1`, the survival was 94%. The value for `Cc1ccc(Nc2ncc(C(=O)Nc3ccc(F)cc3F)c3ccccc23)cc1Cl` was 37% (active).

Consider `Cc1ccc(-c2nc3ccccc3[nH]2)cc1NC(=O)COc1ccc(Cl)cc1Cl`, for which the survival was 18% (active). As to `CC(CCc1ccccc1)NC(=O)Cn1ncc2c3ccccc3n(Cc3ccccc3F)c2c1=O` (configuration not stated), the survival is 92%. Regarding `CCc1ccc2oc(-c3cc(NC(=O)c4cccnc4)cc(C)c3O)nc2c1`, the survival was 65%. Regarding `CCc1ccc(-c2cn3c(n2)sc2cc(C(=O)NC4CCCCC4)ccc23)cc1`, the survival is 87%. As for `CCc1ccc(-n2c(CCC(=O)O)ccc2-c2cccs2)cc1`, the figure is 52%.

As to `Cc1c(C(=O)O)oc2c1-c1nn(Cc3ccc(Cl)cc3)cc1CC2`, the survival was 89%. With `CCOc1ccc(CCNC(=O)CCCc2nnc3n(C)c(=O)c4sccc4n23)cc1OCC`, the survival was 93%. `Cc1ccc(Nc2cc(C)c(C#N)c3nc4ccccc4n23)cc1Cl`: the survival is 83%. `COc1cccc(N2CCN(C(=O)CCCn3c(=O)[nH]c4ccc(Br)cc4c3=O)CC2)c1`: the survival was 53%. As to `COc1ccc(C2CC(c3c(O)n(C4CCCCC4)c(=O)[nH]c3=O)=Nc3ccccc3S2)cc1` (configuration not stated), the survival is 48%. Consider `CCOc1ccc(-c2cc(NC(=O)c3cccc(Cl)c3)c(C(=O)OC)s2)cc1`, for which the survival was 77%. In the case of `O=C(NCc1ccccc1Cl)c1ccc(CSCc2cccc(F)c2)o1`, the survival was 17% (active). With `CN(C(=O)C1CCCN(c2ncnc3c2nc2n3CCCCC2)C1)c1ccccc1F` (configuration not stated), the survival is 81%. As for `CCOc1ccc(OCC)c(NC(=O)c2cc(-c3cccs3)nc3ccccc23)c1`, the figure is 85%; as for `CCN1CCN(CCCNC(=O)Cn2c(-c3cccs3)cc3ccccc32)CC1`, 78%; as for `Cc1cccc(CN2C(=O)c3ccccc3Sc3ccc(C(=O)NCc4cccs4)cc32)c1`, 93%. Consider `CCN(c1ccccc1)S(=O)(=O)c1nnc(NC(=O)COc2ccc(OC)cc2)s1`, for which the survival is 55%. As to `Cn1c(=O)c2c(-c3ccccc3)n3c4ccccc4nc(-c4ccccc4)c3c2n(C)c1=O`, the survival was 82%. For the compound `CC1CCN(c2nc3c(S(=O)(=O)c4ccccc4)nnn3c3ccsc23)CC1`, the survival was 113%. In the case of `COc1ccc(N(Cc2ccccc2)C(=O)c2nc(S(C)(=O)=O)ncc2Cl)cc1`, the survival is 51%. As for `O=C(CCNS(=O)(=O)c1ccc2c(c1)CCCC(=O)N2)NCc1ccc(Cl)cc1`, the survival was 96%. As for `Cc1cc(C)cc(-n2nnc(-c3nsc(NC(=O)c4ccccc4Cl)n3)c2C)c1`, the figure is 64%; as for `CCCC12CCC(C(=O)O)(CC1)CC2`, 83%; as for `C=CCNC(=O)C(C)N1CCN(C)CC1` (configuration not stated), 73%.

Regarding `CCS(=O)(=O)N1CCc2cc(C(=O)NCc3ccccc3Cl)ccc21`, the survival is 89%. The value for `Cc1ccccc1OCCSc1nc2ccc(NC(=O)c3ccccc3)cc2s1` was 57%; that for `O=C(c1ccc2c(c1)CCN2S(=O)(=O)c1ccc(Cl)cc1)N1CCN(c2ccccc2)CC1` was 58%; that for `CCOC(=O)c1cccc(NC(=O)N2CCOCC2)c1` was 80%. The value for `COc1ccc(OC)c(-c2noc(N3CCN(c4ccc(C(C)=O)cc4)CC3)n2)c1` was 134%; that for `Cc1ccc(C)c(CNC(=O)c2sc3ncnc(N(C)C4CCCCC4)c3c2C)c1` was 115%. With `Cc1cc(Cl)ccc1OCC(=O)N(Cc1ccc(N(C)C)cc1)C1CCS(=O)(=O)C1` (configuration not stated), the survival is 39% (active).

Turning to `O=C(C1CC1)N1CCc2cc(Br)cc(S(=O)(=O)Nc3ccc(C(F)(F)F)cc3)c21`, the survival is 41% (active). For the compound `COc1ccccc1C1CC(=O)NC(C)=C1C(=O)OC1CCCCCC1` (configuration not stated), the survival is 86%. As for `Cc1ccc2sc(-c3ccc(N)cc3)nc2c1`, the survival was 12% (active). Consider `Cn1nc(-c2ccc(N3CCCCC3)c(NC(=O)c3ccc(Cl)cc3)c2)c2ccccc2c1=O`, for which the survival was 66%. Take `COc1ccc(CNC(=O)CCc2c(C)nn(-c3ccc(N4CCCC4)nn3)c2C)c(OC)c1`: the survival is 75%. For `CCOC(=O)COc1ccc(CC)cc1C(=O)c1ccn2nc(-c3ccc(C)cc3)cc2n1`, the survival is 75%.

Turning to `Cc1ccc(/C=C/c2onc(C)c2S(=O)(=O)N2CCC(C(=O)N3CCN(c4ccccc4F)CC3)CC2)cc1`, the survival was 116%.

As for `O=C(O)CSc1nc2ccccc2c(=O)n1-c1ccccc1`, the survival was 78%. The value for `Cc1cccc(-c2nc3c(cnn3-c3ccccc3)c(=O)n2-c2ccc(Br)cc2)c1` was 139%; that for `CCN(CC)C(=O)c1c(NC(=O)c2cccc(C)c2)sc2c1CCC(C)C2` (configuration not stated) was -1% (active); that for `COc1ccc(Cl)cc1NC(=O)c1ccc2nc(Cc3ccccc3)oc2c1` was 101%.

For the compound `O=C(CCOc1ccccc1)N(Cc1cccnc1)c1nc2c(F)cc(F)cc2s1`, the survival is 97%. As for `Cc1cc(C)c(S(=O)(=O)Nc2nnc(C(F)(F)F)s2)c(C)c1`, the survival is 36% (active).

Take `COc1ccc(C(=O)Nc2ccc3oc(-c4cccnc4)nc3c2)cc1OC`: the survival was 62%. `COc1ccc2c(c1)CCc1sc(NC(=O)c3ccc(Cl)cc3)nc1-2`: the survival was 31% (active). Consider `CCOC(=O)c1ccc(N2C(=O)c3n[nH]c(-c4cccs4)c3C2c2ccc(OC)cc2OC)cc1` (configuration not stated), for which the survival is 76%. The value for `Cc1cccn2c(=O)c(/C=C(\C#N)c3nc4ccccc4[nH]3)c(Oc3ccc(C(C)(C)C)cc3)nc12` was 93%. For `Cc1ccccc1NC(=O)Nc1nnc(N2CCCCCC2)s1`, the survival was 94%.

As for `CC(C)COc1ccc(C(=O)Nc2scc(-c3ccc(Br)cc3)c2C(=O)OC(C)C)cc1`, the survival was 53%.

On to `CCOC(=O)c1cnc2c(ccc3ccccc32)c1Nc1ccc(C(C)=O)cc1`, for which the survival was 1% (active).

For the compound `CN(C)c1ccc(CNC(=O)c2cc3cc(S(=O)(=O)N4CCCCC4)ccc3n2C)cc1`, the survival was 8% (active).

As for `CCOCCCn1c(SCC(=O)NCCCOC)nc2c(sc3ccccc32)c1=O`, the survival is 126%. The value for `COc1ccc(C(=O)Nc2nnc(S(=O)(=O)N3CCC(C)CC3)s2)cc1OC` was 79%; that for `CC(=O)c1ccc(NC(=O)CSc2ccc3nnc(CCNS(=O)(=O)c4ccc(C)cc4)n3n2)cc1` was 67%. For the compound `O=C(CSc1nc(-c2ccccc2)nc2c1CCCC2)c1ccc(F)cc1`, the survival is 83%. In the case of `CCc1cccc(C)c1NC(=O)CSc1nc(C)cc(C)c1C(=O)Nc1ccccc1`, the survival was 44%. As for `O=C(Nc1ccc(F)cc1C(F)(F)F)C1CCN(c2ncccn2)CC1`, the figure is 76%. Regarding `Cc1cc(F)ccc1NC(=O)CCS(=O)(=O)c1cccc2nsnc12`, the survival is 59%.

The record behind these values is PubChem BioAssay AID463173 (ICCB-Longwood Screening Facility, Harvard Medical School, 2010).
